# Source: PubChem BioAssay
# Tb PYK inh: qHTS of Trypanosoma Brucei Inhibitors; pyruvate kinase (Trypanosoma brucei), Q57TT1; TbPYK enzyme, Kinase-Glo Plus ATP luminescence, 45 min; Potency, µM (highest dose often 76.8 µM), for the others: at the highest dose activity, negative = inhibition, most hits filed as inhibitors; 0.12% of 410,000 active; AID 624173, 2012; also: potency is read from the fitted curve at half-maximal effect; nearly all actives have a fitted effect of over 50% in size
#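 Glycolytic pyruvate kinase of T. brucei was incubated with substrate, test compound and 130 uM ADP for 45 minutes at room temperature. Luminescent Kinase-Glo Plus signal was measured after 10 minutes.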
# Giardia FBPA inh: qHTS Assay for Inhibitors of Fructose-1,6-bisphosphate Aldolase from Giardia Lamblia | purified Giardia FBPA | AID 2451, 2010 | Potency, µM (highest dose often 59.6 µM), for the others: top-dose activity, negative = inhibition, usual class: inhibitors | A8B2U2 | 0.71% of 290,000 active; also: potency is read from the fitted curve at half-maximal effect; nearly all actives have a fitted effect of over 55% in size
# Target sequence (A8B2U2 whole entry, looked up): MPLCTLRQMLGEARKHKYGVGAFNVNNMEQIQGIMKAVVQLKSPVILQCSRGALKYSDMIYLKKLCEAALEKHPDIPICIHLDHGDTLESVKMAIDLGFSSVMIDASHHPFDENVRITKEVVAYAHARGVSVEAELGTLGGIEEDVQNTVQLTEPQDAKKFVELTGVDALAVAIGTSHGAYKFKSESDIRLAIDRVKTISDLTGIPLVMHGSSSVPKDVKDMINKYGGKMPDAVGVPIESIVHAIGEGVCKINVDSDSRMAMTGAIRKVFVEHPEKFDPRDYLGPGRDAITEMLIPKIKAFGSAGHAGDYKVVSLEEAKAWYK
#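 Giardia FBPA (40 nM reagent) was preincubated 10 min at RT with compound (up to 57.5 uM final), then substrate plus GAPDH/TPI/NAD/arsenate coupling system with diaphorase/resazurin was added; resorufin fluorescence (525/598 nm) was read after 20 min.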
# HCMV inh: qHTS Assay for inhibitors of the human cytomegalovirus (HCMV); HFF cells, HCMV-luciferase reporter, 72 h; stronger effect = lower value; activity change, negative = inhibition, % at 57.5 µM; 4.5% of 410,000 active; in the data active = activity change below about -60%; inconclusive = no clear call, values can overlap the other calls; inactive = above about -39%
#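 Cell-based, HFFs, 1000 cells/well, 16 h 37C; cpds in DMSO + HCMV-luc, MOI 1 PFU/cell; 72 h 37C; OneGlo luminescence after 5 min RT; norm. to buffer vs Salinomycin 10uM.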
# RE007 growth inh: qHTS Assay for Inhibitors of the HIV-1 protein Vpr; S. pombe RE007 Vpr strain, BacTiter-Glo ATP luminescence, 24 h; Potency, µM (series often up to 92.2 µM), inactives show at the top dose activity change, negative = less growth, most hits filed as inhibitors; 0.21% of 360,000 active; AID 651644, 2012; active = well fitted falling curve with a large enough effect; inconclusive = small, poorly fitted or top-dose-only effect; inactive = no such curve, though single readings can be large or run the other way; also: potency is read from the fitted curve at half-maximal effect; nearly all actives have a fitted effect of over 50% in size
#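 Fission yeast strain RE007, carrying one chromosomally integrated HIV-1 vpr copy, was seeded at OD 0.01 in PMG+AL medium with 23 nL pinned compound. After 24 h at 30 °C and 99% humidity, viability was read by BacTiter-Glo luminescence.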
# FMDV inh: High Throughput Screening for Foot and Mouth Disease Virus Antivirals | Potency, µM (highest dose often 57.9 µM), without a hit: at the top dose activity change, negative = inhibition, hits mostly inhibitors | 1.2% of 410,000 active | FMDV antiviral cell-based qHTS | AID 1159524, 2015; calls by dose curve; tested in HEK293T cells; also: read-out not given here; potency is read from the fitted curve at half-maximal effect; nearly all actives have a fitted effect of over 45% in size
# Sm TGR inh: qHTS Assay for the Inhibitors of Schistosoma Mansoni Peroxiredoxins | purified TGR, DTNB reduction, TNB absorbance 405 nm | 3% of 360,000 active | AID 485364, 2010 | Potency, µM (doses to about 114 µM), without a hit: at the top dose activity change, negative = inhibition, usual class: inhibitors | Schistosoma mansoni thioredoxin glutathione reductase (TGR), Q962Y6; also: potency is read from the fitted curve at half-maximal effect; nearly all actives have a fitted effect of over 60% in size
#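 First, TGR (20 nM dispensed) and NADPH were mixed with compound. Second, a 15 min room-temperature incubation followed. Third, further NADPH and then DTNB were added to start the reaction. Finally, TNB absorbance was monitored kinetically.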
# The depositor's hits bear a star; ? = inconclusive; . = not tested or not shown. Only some compounds are listed: those with a hit (about 7.7% of all), similar ones and a draw of the others. Unless noted, calls follow the shape of the dose curve; as a rule, active = well fitted curve in the direction sought with a large enough effect; inconclusive = small, poorly fitted or top-dose-only effect, or another doubt; inactive = no such curve, though single readings can be large; an effect the other way counts as inactive or inconclusive. % is scaled to controls: 0 for no effect and ±100 for the full control effect.
SMILES,Tb PYK inh,Giardia FBPA inh,HCMV inh,RE007 growth inh,FMDV inh,Sm TGR inh
CCCNCC(O)Cn1c2ccccc2n2c(=O)cc(C)c(C#N)c12 (centres undefined),-6%,1%,-61*,-8%,0%,-4%
CC(=O)n1cc([C@@H]2C=C(C(=O)N3CCN(Cc4ccc5c(c4)OCO5)CC3)O[C@H](OCCCCO)C2)c2ccccc21,-4%,-1%,-35,-12%,?,-6%
O=C(COC(=O)c1ccc2c(c1)C(=O)N(c1cccc3ncccc13)C2=O)c1ccc(Cl)cc1,-3%,1%,-89*,4%,?,-17%
O=C(CSC1=NNC(c2ccccn2)S1)Nc1ccccc1 (centres undefined),-10%,?,-97*,11%,4%,?
COCC(=O)Nc1cc(C(=O)N2CCOc3ccccc3C2)cc2nc(-c3cccnc3)n(C)c12,.,.,.,.,7%,.
CCN(CC)CCN1C(=O)C(O)=C(C(C)=O)C1c1ccccc1[N+](=O)[O-] (centres undefined),-18%,?,47,-21%,11%,45µM*
Cc1ccc(S(=O)(=O)N2CCOCC2)cc1C(=O)Nc1nc(-c2ccccn2)cs1,-23%,.,-87*,23%,?,.
CCCN(C(=O)CCc1nc(-c2ccccc2F)no1)c1ccc(CC)cc1,-2%,.,-11,.,-29%,-4%
O=C1Nc2ccc([N+](=O)[O-])cc2C1(O)N1CCCCC1 (centres undefined),-3%,0%,20,1%,56%,-18%
CN(C)CCCNC(=O)c1ccc(/C=N/O)nc1,-4%,2%,-26,22%,-6%,0%
COc1ccc(C(C#N)CC(=O)c2ccc(OC)c(OCc3ccccc3)c2)cc1OC (centres undefined),-8%,.,-70*,8%,?,.
O=C(CCc1ccccc1)NCc1ccccc1,1%,3%,-19,-1%,32%,2%
Cc1ccc(S(=O)(=O)N(C)c2c(C)ccc(S(=O)(=O)N3CCN(C)CC3)c2C)cc1,21%,5%,-3,28%,1%,-6%
O=C(CN(CC(=O)NCc1ccccc1)CC(=O)NCc1ccccc1)NCc1ccccc1,.,.,-3,.,.,.
CCOc1ccc(NC(=O)C(c2ccccn2)N(C(=O)CCl)c2ccc(OCC)cc2)cc1 (centres undefined),-17%,?,.,-5%,16%,45µM*
O=C(CCCCCNC(=S)Nc1ccccc1)C[N+](=O)[O-],-8%,-10%,50,-19%,-9%,25µM*
NS(=O)(=O)c1ccc(CCNCc2cc(Cl)ccc2OCc2ccccc2)cc1,-1%,?,-67*,-14%,?,16%
CCOC(=O)N1CCN(C(=O)C2CCN(Cc3cccc(OCc4ccccc4)c3)CC2)CC1,27%,-5%,-25,21%,?,0%
c1ccc(COCC2CCNCC2)cc1,1%,-30%,-7,-7%,0%,1%
O=C(Cn1c2ncccc2c(=O)n1-c1ccccc1)Nc1cccc(C(F)(F)F)c1,-2%,.,-22,.,-13%,5%
CCc1nc2sc3ccccc3c(=O)c2c(=O)n1Cc1ccco1,?,-9%,-3,-8%,-2%,35µM*
CC(=O)Nc1cccc(-c2cc(-c3c(Cl)cccc3Cl)no2)c1,2%,-9%,-27,-7%,-19%,11%
COC(=O)c1c(C)[nH]c2ccccc12,.,.,-15,.,.,.
COc1ccc(CC(=O)Nc2ccc(C#N)c(Cl)c2)cc1S(=O)(=O)N1CCOCC1,-12%,.,19,-18%,-23%,13µM*
O=C(NC1CCSc2ccccc21)c1ccc(F)c(S(=O)(=O)N2CCOCC2)c1 (centres undefined),2%,.,32,5%,3%,40µM*
SMILES,Tb PYK inh,Giardia FBPA inh,HCMV inh,RE007 growth inh,FMDV inh,Sm TGR inh
O=C(Nc1ccccc1)C1=C[C@H](C2CCCCC2)C[C@H](OCCCCO)O1,0%,.,-76*,1%,42%,.
CCCSc1cc(NCCOC(=O)CCC)c([N+](=O)[O-])c2nonc12,22%,-12%,?,-9%,0%,2µM*
CC(=O)c1c(C)[nH]c(C(=O)Nc2nc(-c3ccc(-c4ccccc4)cc3)cs2)c1C,2%,-3%,-39,.,11µM*,3%
O=C(c1ccco1)N1CCN(c2nc(C3CC3)nc3sc4c(c23)CCCC4)CC1,0%,6%,.,-4%,?,40µM*
COc1cc(-c2n[nH]c3ccnc(-c4cccc(C(F)(F)F)c4)c23)cc(OC)c1OC,.,.,-14,.,.,.
COc1ccccc1C1(O)CCN(CC(=O)Nc2nc(-c3ccccc3)cs2)CC1,-1%,-4%,-12,27%,25µM*,0%
Cc1ccc(-c2cc3nccc(-c4cc([N+](=O)[O-])ccc4O)n3n2)cc1,5%,.,-63*,.,-11%,-2%
CCOC(=O)N1CCN(C(=O)c2ccc(NS(=O)(=O)c3ccc(C)cc3)cc2)CC1,0%,-8%,-76*,12%,-26%,3%
CCOC(=O)Cc1c(C)nc2c(-c3ccc(OC)c(OC)c3)c(C)nn2c1C,-5%,.,-23,.,?,-2%
COc1ccc2oc(=O)c(C(=O)N3CCN(C(=O)c4ccco4)CC3)cc2c1,11%,0%,8,-5%,5%,40µM*
CCN1C=CC(=C2C(=O)c3ccccc3C2=O)C=C1,?,-14%,-89*,?,4.5µM*,-8%
CCCCC[C@H](O)/C=C/C=C\CCCCCCCCCC(=O)O,.,4%,.,.,.,.
CCCCCn1c(CNC(=O)c2ccc(F)cc2)nc2ccccc21,-1%,.,-15,.,10%,0%
COc1ccc(Br)cc1CNC(=O)c1ccc2c(c1)nc1n2CCCCC1,-8%,.,-60*,.,5%,12%
O=C(c1cccn2c(=O)c3cc(Cl)ccc3nc12)N1CCN(c2ccccc2F)CC1,-4%,.,14,.,16%,-4%
COC(=O)N1CCC2(CCCN(Cc3nccs3)C2)CC1,-10%,0%,.,.,-17%,.
COc1ccccc1NC(=O)C1=C(C)Nc2nc(SCc3ccccc3Cl)nn2C1c1cccnc1 (centres undefined),2%,.,13,.,-18%,11%
COc1ccccc1-c1cnn(C(C)(C)C(=O)NCc2ccccc2Br)c1,.,.,11,.,.,.
COc1ccc(CNC(=O)Cn2ccc3cc(S(=O)(=O)N4CCCCCC4)ccc32)cc1OC,6%,.,-10,.,9%,0%
COC(=O)CSc1nc2ccc(NC(=O)c3ccccc3C(=O)N3CCOCC3)cc2s1,-1%,-15%,-64*,-14%,-17%,4%
O=C(NCCN1Cc2ccccc2OC(c2ccccc2F)C1)c1ccco1 (centres undefined),.,.,.,.,-12%,.
